{"source": "PubChem BioAssay (NCATS)", "key": {"[1]": {"experiment": "P-glycoprotein substrates identified in KB-8-5-11 adenocarcinoma cell line, qHTS therapeutic library screen (AID 1346987); also: nearly all actives have a fitted effect of over 65% in size; also: potency is read from the fitted curve at half-maximal effect", "summary_of_the_method": "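KB-8-5-11, a colchicine-selected P-gp-overexpressing KB-3-1 subline, was grown without colchicine for the assay. Cells were seeded at 500 cells/well, dosed in concentration-response and incubated 72 h at 37 degree C, 5% CO2. Viability was read by CellTiter-Glo luminescence.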"}, "[2]": {"experiment": "Primary qHTS for inhibitors of nuclear receptor binding SET domain protein 2 (NSD2) in an isogenic RCH-ACV NSD2 p.E1099K mutant (9B) (AID 1645876); also: potency is read from the fitted curve at half-maximal effect; nearly all actives have a fitted effect of over 70% in size"}, "[3]": {"experiment": "Primary qHTS for inhibitors of nuclear receptor binding SET domain protein 2 (NSD2) in an RCH-ACV wild type WT cells (2C) (AID 1645877); also: potency is read from the fitted curve at half-maximal effect; nearly all actives have a fitted effect of over 70% in size"}, "[4]": {"target": "Glutathione peroxidase 1 (Homo sapiens) (UniProt P07203)", "sequence (P07203 whole entry, looked up)": "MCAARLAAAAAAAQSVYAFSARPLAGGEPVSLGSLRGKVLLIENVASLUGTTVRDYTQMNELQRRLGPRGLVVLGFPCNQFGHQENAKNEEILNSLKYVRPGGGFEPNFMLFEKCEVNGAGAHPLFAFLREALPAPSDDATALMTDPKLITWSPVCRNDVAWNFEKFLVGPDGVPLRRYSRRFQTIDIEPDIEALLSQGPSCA", "experiment": "Primary qHTS Assay for Inhibitors of Recombinant Selenoprotein Glutathione Peroxidase 1 (GPX1) (AID 1845191); also: nearly all actives have a fitted effect of over 65% in size", "summary_of_the_method": "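10 nM GPX1 + cpd, 30 min RT; start w/ 1 mM GSH, 0.5 mM cumene hydroperoxide, 0.5 mM NADPH, 100 nM GR, 0.01% BSA; buffer 50 mM Tris-HCl pH 7.5, 2 mM EDTA, 150 mM NaCl; Fl 340/450, 0 & 15 min.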"}, "[5]": {"experiment": "qHTS drug screen for cell cycle checkpoint inhibitors in PARPi-resistant BRCA-mutant ovarian cancer cell lines. (AID 1963452; calls by dose curve)", "settings": "PEO1/OlaR viability, CellTiter-Glo luminescence, 96 h, stronger effect = lower value", "summary_of_the_method": "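PEO1, PEO4 and PEO1/OlaR ovarian cancer cells, 600 per well, exposed 96 h at 37C to a dilution series. Viability read by CellTiter-Glo luminescence, normalized to DMSO and empty wells; activity summarized as Z-AUC.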"}, "[6]": {"experiment": "qHTS assay to identify inhibitors of the type 1 interferon - major histocompatibility complex class I in skeletal muscle: Counter screen cell viability and HiBit confirmation (AID 1347412); also: % is scaled to controls: 0 for no effect and ±100 for the full control effect; nearly all actives have a fitted effect of over 60% in size", "settings": "iHSKM muscle cells + IFN-b, HiBiT or CellTiter-Glo, 24 h; HiBiT; at 45.9 µM (top of the series)", "summary_of_the_method": "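Myoblasts (C25cl48, HLA-B HiBiT) seeded in medium without dexamethasone, IFN-b 4 ng/ml added except unstimulated columns; 1 hr later compounds pinned (12-pt 1:3, top 46 uM final). Incubated 24 hrs, lysed 10 min, luminescence measured.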"}, "[7]": {"experiment": "qHTS to identify inhibitors of the type 1 interferon - major histocompatibility complex class I in skeletal muscle: primary screen against the NCATS Mechanism Interrogation Plate v5.0 (MIPE) Libary (AID 1347411);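 also: plate controls were vehicle for no effect and reference inhibitor for full effect; nearly all actives have a fitted effect of over 65% in size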", "summary_of_the_method": "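Immortalized human myoblasts (C25cl48) with HiBit knocked into endogenous HLA-B*08:01 were stimulated with 4 ng/ml IFN-beta and given compounds in 11-point 1:3 titration from 46 uM. After 24 h at 37 C, lytic HiBiT luminescence was read.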"}, "[8]": {"target": "Phospholipid hydroperoxide glutathione peroxidase GPX4 (Homo sapiens) (UniProt P36969)", "sequence (P36969 whole entry, looked up)": "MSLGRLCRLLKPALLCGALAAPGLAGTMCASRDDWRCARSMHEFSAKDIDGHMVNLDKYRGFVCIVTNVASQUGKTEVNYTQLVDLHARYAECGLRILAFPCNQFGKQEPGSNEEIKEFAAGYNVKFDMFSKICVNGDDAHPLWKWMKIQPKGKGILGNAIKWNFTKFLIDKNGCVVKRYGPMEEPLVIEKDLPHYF", "experiment": "Primary qHTS Assay for Inhibitors of Recombinant Selenoprotein Glutathione Peroxidase 4 (GPX4) (AID 1845192); also: % is scaled to controls: 0 for no effect and ±100 for the full control effect; nearly all actives have a fitted effect of over 65% in size", "settings": "outcome: at 50 µM (top of the series) unless noted", "summary_of_the_method": "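NADPH consumption, followed by fluorescence at 340/450 nm between 0 and 15 min, reports GPX4 activity via coupled glutathione reductase (100 nM). Enzyme 200 nM was pre-exposed to compound 30 min; 0.5 mM cumene hydroperoxide and 1 mM GSH served as substrates.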"}, "[9]": {"target": "Cytochrome P450 3A4 (Homo sapiens) (UniProt P08684)", "sequence (P08684 whole entry, looked up)": "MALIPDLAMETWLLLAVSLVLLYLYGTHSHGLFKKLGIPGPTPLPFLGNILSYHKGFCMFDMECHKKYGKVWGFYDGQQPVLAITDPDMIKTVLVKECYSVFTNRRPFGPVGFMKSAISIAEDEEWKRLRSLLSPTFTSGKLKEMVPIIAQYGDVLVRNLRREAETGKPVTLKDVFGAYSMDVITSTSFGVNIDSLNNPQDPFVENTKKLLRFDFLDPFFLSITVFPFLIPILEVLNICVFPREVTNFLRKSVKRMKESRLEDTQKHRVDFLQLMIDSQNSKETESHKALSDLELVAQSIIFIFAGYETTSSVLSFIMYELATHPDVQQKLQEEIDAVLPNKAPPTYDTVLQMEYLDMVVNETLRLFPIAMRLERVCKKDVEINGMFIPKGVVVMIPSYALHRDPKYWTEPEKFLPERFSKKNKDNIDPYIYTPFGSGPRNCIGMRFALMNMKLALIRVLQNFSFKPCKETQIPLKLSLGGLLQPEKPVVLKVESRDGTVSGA", "experiment": "qHTS Assay for Activators of Cytochrome P450 3A4 (AID 885); also: nearly all actives have a fitted effect of over 65% in size", "summary_of_the_method": "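Human CYP3A4 (20 nM) with Luciferin-PPXE at 25 uM (its KM) in 200 mM KPO4; 10 min compound preincubation, then NADPH regeneration and 60 min reaction at RT. Luciferin read by luminescence; normalized to 57 uM ketoconazole full inhibition.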"}, "[10]": {"experiment": "Confirmation and Secondary Assay for Modulators of Hemoglobin Beta Chain Splicing at IVS2 654 locus (AID 910);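 also: per-well total GFP intensity by laser scanning cytometry after 2-day treatment; % of control where 0% means no effect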", "summary_of_the_method": "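Readout: per-well total peak green fluorescence (488 nm ex, 500–520 nm em) from objects 5–250 µm, reflecting correct splicing of an EGFP-654 reporter. Compounds were applied for 2 days at 37 °C to overnight-plated HeLa EGFP-654 cells; controls were DMSO and 500 nM IVS2-654 PNA.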"}, "[11]": {"experiment": "Confirmation and Secondary Assay for Modulators of Hemoglobin Beta Chain Splicing at IVS2 705 locus (AID 930);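 also: GFP fluorescence per well restored by corrected splicing of the IVS2-705 intron in EGFP; % of control where 0% means no effect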", "summary_of_the_method": "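Splice-correction reporter: EGFP cDNA split by beta-globin intron 2 bearing the 705 mutation, stably in HeLa. Compound incubation 2 days, 37C; fluorescent objects 5-250 µm summed per well.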"}, "[12]": {"experiment": "qHTS Assay for Lipid Storage Modulators (AID 1519; calls by dose curve; as to activity change, negative = inhibition: % is scaled to controls: 0 for no effect and ±100 for the full control effect)", "settings": "Drosophila S3 cells, BODIPY lipid droplet/cell ratio, laser cytometry, cells loaded with oleic acid", "summary_of_the_method": "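Cells seeded at 5,000 per well were treated with compounds over a concentration series and loaded with oleic acid (400 uM, as added). Lipid droplet fluorescence (488 nm excitation, 500-530 nm channel) was read by laser-scanning cytometry and normalized to 20 uM Triacsin C.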"}, "[13]": {"target": "Ubiquitin carboxyl-terminal hydrolase 1 (Homo sapiens) (UniProt O94782)", "sequence (O94782 whole entry, looked up)": "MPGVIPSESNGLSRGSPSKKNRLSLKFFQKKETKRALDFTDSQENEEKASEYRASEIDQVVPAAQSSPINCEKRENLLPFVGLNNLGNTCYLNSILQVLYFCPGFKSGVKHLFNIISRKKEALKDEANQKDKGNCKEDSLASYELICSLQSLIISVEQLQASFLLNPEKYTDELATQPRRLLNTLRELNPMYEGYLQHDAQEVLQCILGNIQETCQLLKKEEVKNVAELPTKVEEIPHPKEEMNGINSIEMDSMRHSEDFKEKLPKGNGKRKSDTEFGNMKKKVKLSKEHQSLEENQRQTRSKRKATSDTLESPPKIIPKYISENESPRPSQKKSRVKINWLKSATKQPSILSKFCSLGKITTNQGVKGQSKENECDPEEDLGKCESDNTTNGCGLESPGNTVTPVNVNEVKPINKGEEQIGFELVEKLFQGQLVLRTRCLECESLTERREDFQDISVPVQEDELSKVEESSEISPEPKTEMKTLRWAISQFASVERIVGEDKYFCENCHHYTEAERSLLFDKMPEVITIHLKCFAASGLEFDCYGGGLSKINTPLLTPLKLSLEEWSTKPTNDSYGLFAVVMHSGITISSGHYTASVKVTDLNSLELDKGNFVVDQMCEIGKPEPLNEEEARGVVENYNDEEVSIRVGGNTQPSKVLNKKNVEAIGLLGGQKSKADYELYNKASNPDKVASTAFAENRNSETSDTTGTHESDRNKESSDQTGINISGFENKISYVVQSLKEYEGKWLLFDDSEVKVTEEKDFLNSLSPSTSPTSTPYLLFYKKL", "experiment": "Inhibitors of USP1/UAF1: Pilot qHTS (AID 504865);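 also: rhodamine fluorescence freed from ubiquitin-rhodamine substrate followed over time; top concentration of the series differs between compounds; % is scaled to controls: 0 for no effect and ±100 for the full control effect; nearly all actives have a fitted effect of over 35% in size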", "summary_of_the_method": "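Kinetic fluorescence assay: 1nM USP1/UAF1, 15 min compound preincubation, then 150nM Ub-Rho; 480/540 nm.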"}, "[14]": {"settings": "measured here: PEO1 parental Z-AUC"}}, "note": "“And” between values parts separate entries of the source, which are not always exact repeats. Equal values may be shown once. Inconclusive results are not listed. The source made the active and inactive calls. Unless noted, calls follow the shape of the dose curve; as a rule, active = well fitted curve in the direction sought with a large enough effect; inconclusive = small, poorly fitted or top-dose-only effect, or another doubt; inactive = no such curve, though single readings can be large; an effect the other way counts as inactive or inconclusive."}
{"molecule": "CCCCN(CCCC)C(=S)[S-].CCCCN(CCCC)C(=S)[S-].[Zn+2]", "values": [{"measurement": "Potency", "setting": "[1]", "result": "inactive"}]}
{"molecule": "COc1cc(Br)c(C[N+]2(CCOCCC3CCC4CC3C4(C)C)CCOCC2)cc1OC", "note": "(stereo not given)", "values": [{"measurement": "Potency", "setting": "[1]", "result": "inactive"}]}
{"molecule": "C[C@@H](Nc1cc(F)cc(F)c1)c1cc(C(=O)N(C)C)cc2c(=O)cc(N3CCOCC3)oc12", "values": [{"measurement": "Potency", "setting": "[1]", "result": "inactive"}, {"measurement": "Potency", "setting": "[2]", "result": "259 nM (active) and 235 nM (active)"}, {"measurement": "Potency", "setting": "[3]", "result": "411 nM (active) and 1.18 µM (active)"}, {"measurement": "Potency", "setting": "[4]", "result": "inactive"}, {"measurement": "Z-AUC", "setting": "[5]", "result": "-0.864 (inactive)"}, {"measurement": "Z-AUC", "setting": "[5]; [14]", "result": -0.746}, {"measurement": "Z-AUC", "setting": "[5]; measured here: PEO4 Z-AUC", "result": -0.41}, {"measurement": "activity change, negative = inhibition", "setting": "[6]", "result": "-23.5% (inactive)"}]}
{"molecule": "CN(CCO)C1CCN(c2ccc(Nc3ncc4c5ccnc(F)c5n(C5CCCC5)c4n3)nc2)CC1", "values": [{"measurement": "Potency", "setting": "[1]", "result": "11.2 µM (active)"}, {"measurement": "Potency", "setting": "[7]", "result": "inactive"}, {"measurement": "Potency", "setting": "[2]", "result": "574 nM (active)"}, {"measurement": "Potency", "setting": "[3]", "result": "512 nM (active)"}, {"measurement": "Potency", "setting": "[4]", "result": "inactive"}, {"measurement": "Potency", "setting": "[8]", "result": "inactive"}, {"measurement": "Z-AUC", "setting": "[5]", "result": "-1.43 (inactive)"}, {"measurement": "Z-AUC", "setting": "[5]; [14]", "result": -0.563}, {"measurement": "Z-AUC", "setting": "[5]; measured here: PEO4 Z-AUC", "result": -1}]}
{"molecule": "COc1cc(O)c2c(=O)c(O)c(-c3ccc(O)c(O)c3)oc2c1", "values": [{"measurement": "Potency", "setting": "[9]", "result": "inactive"}, {"measurement": "outcome", "setting": "[10]", "result": "inactive"}, {"measurement": "outcome", "setting": "[11]", "result": "inactive"}, {"measurement": "activity change, negative = inhibition", "setting": "[12]; at 57.5 µM (top of the series)", "result": "4.09% (inactive)"}, {"measurement": "max response", "setting": "[12]; measured here: cell count channel max response", "result": -9.74, "unit": "%"}, {"measurement": "max response", "setting": "[12]; measured here: lipid channel max response", "result": -5.25, "unit": "%"}, {"measurement": "Potency", "setting": "[13]", "result": "inactive"}, {"measurement": "Potency", "setting": "[1]", "result": "inactive"}, {"measurement": "Potency", "setting": "[2]", "result": "10300 nM (active)"}, {"measurement": "Potency", "setting": "[3]", "result": "14600 nM (active)"}, {"measurement": "Potency", "setting": "[4]", "result": "inactive"}]}
